Measurements taken from PubChem BioAssay (NCI).
About 79,000 compounds went through this panel and 15% of them were active in at least one assay; those are over-represented in the sample as a whole. Calls of active or inactive are those of the source. No stated cut-off is given here; in the data, active means growth inhibition above about 70%; inactive means the rest.

Legend:
[1] = NCI Yeast Anticancer Drug Screen. Data for the rad52 strain (AID 147);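 further: 0% = growth of vehicle-treated control cultures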; conditions: S. cerevisiae rad52 mutant growth inhibition, hits give high values
How it was run: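 Growth of repair-deficient yeast cells was compared between compound-treated and vehicle-treated cultures to give percent inhibition.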

[2] = NCI Yeast Anticancer Drug Screen. Data for the wt1 strain (AID 149);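 further: 0% = growth of vehicle-treated wt1 cultures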; conditions: S. cerevisiae wt1 strain (SPY 50644) growth inhibition, hits give high values
How it was run: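 Compounds are added to wt1 yeast cultures. Growth is then measured. Inhibition is expressed relative to vehicle-treated controls.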

[3] = NCI Yeast Anticancer Drug Screen. Data for the rad50EPP+ strain (AID 151);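 further: 0% = growth of vehicle-treated control cultures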; conditions: S. cerevisiae rad50 mutant strain, hits give high values
How it was run: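 Measured: growth inhibition of rad50EPP+ yeast. Reference: vehicle-treated controls. Screen uses strains with defined genetic alterations in DNA damage repair or cell cycle control.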

[4] = NCI Yeast Anticancer Drug Screen. Data for the rad50 strain (AID 155);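 further: 0% = growth of vehicle-only cultures of the same strain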; conditions: S. cerevisiae rad50 strain growth inhibition, hits give high values
How it was run: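 Inhibition values express reduced yeast growth in compound-treated cultures relative to vehicle-treated controls.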

[5] = NCI Yeast Anticancer Drug Screen. Data for the mec2-1 strain (AID 157); conditions: S. cerevisiae mec2-1 strain, hits give high values
How it was run: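 Compounds were applied to mec2-1 yeast cells. Their growth was then compared with that of vehicle-treated cultures to give growth inhibition.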

[6] = NCI Yeast Anticancer Drug Screen. Data for the rad14 strain (AID 159);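 further: 0% = growth of vehicle-treated control cultures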; conditions: S. cerevisiae rad14 strain growth inhibition, hits give high values
How it was run: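 A mutant yeast strain defective in DNA damage repair is treated with compound; inhibition of its growth is scored against untreated, vehicle-exposed cultures.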

[7] = NCI Yeast Anticancer Drug Screen. Data for the sgs1 mgt1 strain (AID 161);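 further: 0% = growth of cultures given vehicle only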; conditions: S. cerevisiae sgs1 mgt1 strain, hits give high values
How it was run: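 Percent growth inhibition was derived by comparing compound-exposed mutant yeast with vehicle-exposed cultures. The strain carries alterations in DNA damage repair.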

[8] = NCI Yeast Anticancer Drug Screen. Data for the CLN2oe strain (AID 163);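 further: 0% = growth of vehicle-only control cultures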; conditions: S. cerevisiae CLN2oe strain, hits give high values
How it was run: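 Cells of an engineered yeast line with disturbed cell-cycle regulation are treated with compound. Inhibition of growth is then calculated relative to the vehicle-treated reference.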

[9] = NCI Yeast Anticancer Drug Screen. Data for the cln2 rad14 strain (AID 165);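 further: 0% = growth equal to vehicle treated cultures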; conditions: S. cerevisiae cln2 rad14 strain, hits give high values
How it was run: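 Strain: cln2 rad14 yeast, altered in cell cycle control and DNA damage repair. Read-out: growth inhibition vs vehicle.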

[10] = NCI Yeast Anticancer Drug Screen. Data for the bub3 strain (AID 167); conditions: S. cerevisiae bub3 mutant strain, hits give high values
How it was run: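 Steps: expose the mutant yeast strain to compound; grow alongside vehicle-treated cultures; measure growth; express inhibition against the vehicle cultures.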

[11] = NCI Yeast Anticancer Drug Screen. Data for the wt2 strain (AID 169);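 further: 0% = growth of vehicle-treated yeast cultures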; conditions: S. cerevisiae wt2 strain growth inhibition, hits give high values
How it was run: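 Growth of compound-treated yeast is measured and expressed as inhibition relative to vehicle-only controls.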

[12] = NCI Yeast Anticancer Drug Screen. Data for the mlh1 strain (AID 171);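 further: 0% = growth of vehicle-treated control cultures of the same strain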; conditions: S. cerevisiae mlh1 strain growth inhibition, hits give high values
How it was run: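 Test agents were incubated with yeast bearing a defined DNA damage repair or cell cycle control alteration; values are growth inhibition normalised to vehicle-treated cultures.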

[13] = NCI Yeast Anticancer Drug Screen. Data for the sgs1 strain (AID 173);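 further: 0% = growth of vehicle-only control cultures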; conditions: S. cerevisiae sgs1 mutant, hits give high values
How it was run: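 Strain with an altered DNA repair or cell cycle pathway exposed to compound. Growth then measured. Value = inhibition versus vehicle control.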

[14] = NCI Yeast Anticancer Drug Screen. Data for the mlh1 rad18 strain (AID 175); conditions: S. cerevisiae mlh1 rad18 strain growth inhibition, hits give high values
How it was run: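 A repair-deficient yeast strain is exposed to test compound, and growth is scored relative to vehicle-treated controls.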

[15] = NCI Yeast Anticancer Drug Screen. Data for the rad18 strain (AID 177); conditions: S. cerevisiae rad18 mutant growth inhibition, hits give high values
How it was run: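 DNA-repair-defective yeast; compound treatment; growth inhibition scored against vehicle.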

[16] = at 5.0 µM (retest, dose inferred, filed as 0.5)
[17] = at 50.0 µM (retest, dose inferred, filed as 5.0)

Measured: growth inhibition

O=S1(=O)c2ccccc2N=C(c2ccccc2Cl)CC1c1ccc(F)cc1 (stereo not drawn)
active: [14]; [17] 81% | [14]; at 50.0 µM 72.5%
inactive: [1]; at 1.2 µM 21% | [1]; at 3.7 µM 24% | [1]; at 11.0 µM 28% | [1]; at 33.0 µM 35% | [1]; at 100.0 µM 34% | [2]; at 1.2 µM 0% | [2]; at 3.7 µM -4% | [2]; at 11.0 µM 25% | [2]; at 33.0 µM 36% | [2]; at 100.0 µM 8% | [3]; at 1.2 µM -23% | [3]; at 3.7 µM -22% | [3]; at 11.0 µM 0% | [3]; at 33.0 µM 15% | [3]; at 100.0 µM 24% | [4]; at 1.2 µM -39% | [4]; at 3.7 µM -34% | [4]; [16] -7% | [4]; at 11.0 µM -18% | [4]; at 33.0 µM 17% | [4]; [17] 29% | [4]; at 50.0 µM 18.3% | [4]; at 100.0 µM 13% | [5]; at 1.2 µM -52% | [5]; at 3.7 µM -27% | [5]; [16] -22% | [5]; at 11.0 µM -29% | [5]; at 33.0 µM 0% | [5]; [17] -10% | [5]; at 50.0 µM -10.2% | [5]; at 100.0 µM -27% | [6]; at 1.2 µM -32% | [6]; at 3.7 µM -47% | [6]; at 11.0 µM -25% | [6]; at 33.0 µM -3% | [6]; at 100.0 µM -6% | [7]; [16] -5% | [7]; [17] -8% | [7]; at 50.0 µM 61% | [8]; at 1.2 µM -9% | [8]; at 3.7 µM -8% | [8]; at 11.0 µM -10% | [8]; at 33.0 µM -1% | [8]; at 100.0 µM -13% | [9]; [16] 17% | [9]; [17] 16% | [9]; at 50.0 µM 31.5% | [10]; at 1.2 µM -4% | [10]; at 3.7 µM -16% | [10]; [16] -20% | [10]; at 11.0 µM -5% | [10]; at 33.0 µM -2% | [10]; [17] 56% | [10]; at 50.0 µM 3.25% | [10]; at 100.0 µM 13% | [11]; at 1.2 µM -6% | [11]; at 3.7 µM -8% | [11]; at 11.0 µM -20% | [11]; at 33.0 µM 7% | [11]; at 100.0 µM 25% | [12]; at 1.2 µM -17% | [12]; at 3.7 µM -10% | [12]; at 11.0 µM -8% | [12]; at 33.0 µM 13% | [12]; at 100.0 µM 7% | [13]; at 1.2 µM -7% | [13]; at 3.7 µM 8% | [13]; at 11.0 µM -15% | [13]; at 33.0 µM 17% | [13]; at 100.0 µM 33% | [14]; [16] -26% | [15]; at 1.2 µM -3% | [15]; at 3.7 µM 2% | [15]; at 11.0 µM 18% | [15]; at 33.0 µM 36% | [15]; at 100.0 µM 22%

Cc1cc(OCc2ccccc2)ccc1[N+](=O)[O-]
active: [3]; at 100.0 µM 75% | [4]; [17] 85% | [5]; [17] 85%
inactive: [1]; at 1.2 µM 20% | [1]; at 3.7 µM 22% | [1]; at 11.0 µM 21% | [1]; at 33.0 µM 44% | [1]; at 100.0 µM 69% | [2]; at 1.2 µM 23% | [2]; at 3.7 µM -10% | [2]; at 11.0 µM 21% | [2]; at 33.0 µM 32% | [2]; at 100.0 µM 60% | [3]; at 1.2 µM -2% | [3]; at 3.7 µM -2% | [3]; at 11.0 µM 5% | [3]; at 33.0 µM 57% | [4]; at 1.2 µM 11% | [4]; at 3.7 µM 34% | [4]; [16] 50% | [4]; at 11.0 µM 29% | [4]; at 33.0 µM 31% | [4]; at 50.0 µM 37.2% | [4]; at 100.0 µM 50% | [5]; at 1.2 µM 2% | [5]; at 3.7 µM 15% | [5]; [16] 51% | [5]; at 11.0 µM 10% | [5]; at 33.0 µM 22% | [5]; at 50.0 µM 26.9%
